Shown are actives, neighbours in structure and some others; about 6.4% of the full set was active somewhere.
RORgamma inh: ROR gamma (mouse) transcription inhibition; P51450; Drosophila S2 Gal4-RORgamma UAS-luciferase reporter, 20 h; Potency, µM (titrated, usually from 53.6 µM), usual class: inhibitors; 5.4% of 310,000 active; note: nearly all actives have a fitted effect of over 60% in size
Target sequence (P51450 whole entry, looked up, the tested form may be a part): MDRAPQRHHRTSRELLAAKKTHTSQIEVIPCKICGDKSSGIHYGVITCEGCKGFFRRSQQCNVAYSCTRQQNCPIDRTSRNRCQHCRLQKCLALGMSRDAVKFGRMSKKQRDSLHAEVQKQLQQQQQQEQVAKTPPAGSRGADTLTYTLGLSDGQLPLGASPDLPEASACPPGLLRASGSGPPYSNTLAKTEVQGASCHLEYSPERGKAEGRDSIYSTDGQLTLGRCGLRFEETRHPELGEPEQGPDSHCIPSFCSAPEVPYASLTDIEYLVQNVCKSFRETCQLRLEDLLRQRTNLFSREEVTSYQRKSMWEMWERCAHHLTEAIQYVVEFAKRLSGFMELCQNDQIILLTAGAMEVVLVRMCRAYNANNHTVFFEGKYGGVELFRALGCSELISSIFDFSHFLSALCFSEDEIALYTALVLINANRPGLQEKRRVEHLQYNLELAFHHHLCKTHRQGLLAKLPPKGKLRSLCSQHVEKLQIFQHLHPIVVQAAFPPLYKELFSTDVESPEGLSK
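ROR gamma transcriptional activity was tracked as Gal4-UAS luciferase output in stably transfected Drosophila Schneider cells, with compound added 1 hr before 700 uM copper sulfate induction and a 20 hr ambient-temperature incubation.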
Gal4-VP16 FLuc: inhibits Gal4-VP16 luciferase reporter, ROR gamma counter-screen; Drosophila S2 Gal4-VP16 UAS-luciferase, luminescence, 20 h; Potency, µM (series often up to 53.6 µM), actives largely listed as inhibitors; 3.5% of 310,000 active;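 note: Gal4-VP16 expression switched on by copper sulfate through the metallothionein promoter; nearly all actives have a fitted effect of over 50% in size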
Luc counter: Kinase-Glo luciferase inhibition (counter-screen); AID 1379; Potency, µM (doses to about 38.3 µM), actives largely listed as inhibitors; 0.28% of 200,000 active; Kinase-Glo luciferase, ATP luminescence, 8 min; note: nearly all actives have a fitted effect of over 60% in size
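Substrate mix (final 50 mM imidazole pH 7.2, 50 mM KCl, 7 mM MgCl2, 10 uM ATP, 0.01% Tween 20, 0.05% BSA) plus pin-tool compound, then Kinase-Glo detection mix; 8 min ambient, luminescence read.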
Each line names hits and unclear results; the compound was inactive in the other large screens. Calls come from the whole dose curve; as a rule, active = well fitted curve in the direction sought with a large enough effect; inconclusive = small, poorly fitted or top-dose-only effect, or another doubt; inactive = no such curve, though single readings can be large; an effect the other way counts as inactive or inconclusive.

COC(=O)N/N=C/c1ccc(-c2ccc(Cl)cc2Cl)o1	none (no result: Luc counter)
CCOC(=O)C1CCCN(S(=O)(=O)c2ccc(S(=O)(=O)N(CC)CC)cc2)C1 (stereo not given)	RORgamma inh 6.31µM, Gal4-VP16 FLuc 4.47µM
O=C1CSC(=S)N1c1cccc(Cl)c1	none (no result: Luc counter)
Cc1ccc(S(=O)(=O)ON2C(=O)c3ccccc3C2=O)c(C)c1	RORgamma inh 20µM, Gal4-VP16 FLuc inconclusive (no result: Luc counter)
Cc1cc2cc(C#N)c(NCCNC(=S)NCCCN3CCOCC3)nc2cc1C	none
Cc1nc(Cl)c(C(=O)NCCc2ccccc2)c(C)c1[N+](=O)[O-]	none (no result: Luc counter)
O=C(CSc1ccc(-c2ccncc2)nn1)c1ccccc1	none
COc1cccc(CNC(=O)C2CCCN(S(=O)(=O)c3ccc4c(c3)C(C)(C)C(=O)N4C)C2)c1 (stereo not given)	none (no result: Luc counter)
N#C/C(=N\Nc1cccc([N+](=O)[O-])c1)C(=O)c1ccc(Br)cc1	RORgamma inh 4.5µM, Gal4-VP16 FLuc 5µM
COc1cc2c(cc1OC)C1O[C@](CCCCN3C(=O)c4ccccc4C3=O)(C2)OC2=C1C(=O)CC(C)(C)C2	none (no result: Luc counter)
S=c1[nH]nc(-c2ccc(Cl)cc2)n1Cc1ccccc1	RORgamma inh 1.8µM, Gal4-VP16 FLuc 2.8µM
COc1ccc2cc(/C(C)=N/NC(=O)C3CC3)ccc2c1	none
Cc1cccc2nc(CSc3nc4ccccc4o3)cn12	RORgamma inh 18µM, Gal4-VP16 FLuc inconclusive
S=C(Nc1ccc2c(c1)OCCO2)Nc1ccc2c(c1)OCO2	RORgamma inh inconclusive
O=C(O)CCCN1C(=O)/C(=C\c2ccco2)SC1=S	RORgamma inh 3.98µM, Gal4-VP16 FLuc 1.26µM
Cc1cccc(NC(=O)c2nc[nH]c2C(=O)N[C@@H](C)C(=O)OC(C)(C)C)c1	RORgamma inh 3.2µM, Gal4-VP16 FLuc 7.1µM (no result: Luc counter)
Cc1ccc(Cn2cc(/C=N/Nc3ccc([N+](=O)[O-])cn3)c3ccccc32)cc1	RORgamma inh 11µM, Gal4-VP16 FLuc 7.9µM
COc1ccc2ccccc2c1C1NC(=O)NC(C)=C1[N+](=O)[O-] (stereo not given)	Gal4-VP16 FLuc 11µM (no result: Luc counter)
Cc1noc(C)c1-c1ccc2ncnc(N3CCOCC3)c2c1	none (no result: Luc counter)
CC(NC(=O)Nc1ccc(Br)cc1)C(C)(C)C (stereo not given)	RORgamma inh inconclusive
COc1cc(N/N=C(\C)c2ccc(O)c(C)c2)nc(-c2ccccc2)n1	none
O=C(CSCc1ccccc1)N=Nc1c(O)[nH]c2ccccc12	none
COC(=O)c1ccc(C)c(NC(=O)c2c(-c3ccccc3)noc2C)c1	none
CCC(C)Nc1nc(-c2ccccn2)nc2ccccc12 (stereo not given)	RORgamma inh 0.71µM, Gal4-VP16 FLuc 3.5µM (no result: Luc counter)
Cc1cc(C(=O)COC(=O)c2ccccc2NCCO)c(C)n1CC1CCCO1 (stereo not given)	RORgamma inh 0.79µM, Gal4-VP16 FLuc 1.6µM (no result: Luc counter)
COc1cc(CNC(=O)C2CC2)ccc1OCc1ccccc1	RORgamma inh 32µM (no result: Luc counter)
CCOc1ccc(CC2S/C(=N/N=C/c3ccco3)NC2=O)cc1 (stereo not given)	RORgamma inh inconclusive (no result: Luc counter)
O=C(CS(=O)(=O)c1cn(CC(=O)N2CCOCC2)c2ccccc12)Nc1ccccc1F	none (no result: Luc counter)
Fc1ccccc1-c1nc(NCc2ccccc2)c2ccccc2n1	none (no result: Luc counter)
COC(=O)CC1c2ccccc2C=C(/C=C/c2ccc3c(c2)OCO3)N1C(=O)OC (stereo not given)	none (no result: RORgamma inh, Gal4-VP16 FLuc)
CCCCn1nnc(NC(=S)NC(=O)c2ccc(-c3cccc(Cl)c3Cl)o2)n1	RORgamma inh 1.3µM, Gal4-VP16 FLuc 1.1µM (no result: Luc counter)
CCCCC(=O)Nc1nnn(CCC)n1	none
CS(=O)(=O)N1CCN=C1SCc1ccc([N+](=O)[O-])cc1	none
NC1=NC2(CCCC2)N=C(Nc2ccccc2)N1	none (no result: Luc counter)
COc1cc(/C=N/NC(=S)Nc2cccc(Cl)c2C)ccc1OCC(=O)N1CC(C)OC(C)C1 (stereo not given)	RORgamma inh 1.6µM, Gal4-VP16 FLuc 2.5µM
O=C(NC(=S)NC1CCS(=O)(=O)C1)c1ccccc1Br (stereo not given)	none (no result: Luc counter)
O=C(COC(=O)c1cccnc1Cl)NCC1CCCO1 (stereo not given)	none
CCc1nnc(NC(=O)c2ccc(C)o2)s1	none (no result: Luc counter)
O=C(Nc1ncc(Cc2ccc(SC(F)F)cc2)s1)c1ccccc1	RORgamma inh 13µM, Gal4-VP16 FLuc 20µM
CCOC(=O)N1CCN(C(=O)c2ccc3nc(N4CCC(C)CC4)sc3c2)CC1	Gal4-VP16 FLuc inconclusive
O=C(NCc1ccco1)c1ccc(Cl)s1	none
O=C(N/N=C/c1cccc2cccnc12)c1ccccc1O	RORgamma inh 0.355µM, Gal4-VP16 FLuc 0.794µM (no result: Luc counter)
O=C(Nc1cccnc1)c1cc2c(s1)-c1ccccc1OC2	RORgamma inh 4.5µM (no result: Luc counter)
O=C(CSc1cccc[n+]1[O-])NC1CCCCCCC1	none
CSc1nc2cc(C)nn2c(-c2ccccc2)c1C#N	none (no result: Luc counter)
C=CCNc1nnc(SC2CC(=O)N(c3ccc(OCCC)cc3)C2=O)s1 (stereo not given)	RORgamma inh inconclusive, Gal4-VP16 FLuc 17.8µM
O=C(NNc1ccc([N+](=O)[O-])cc1)c1ccccc1F	none
CC(=O)NC(Cc1ccc(F)cc1)C(=O)NC1CCN(c2ncccc2[N+](=O)[O-])CC1 (stereo not given)	none
COCCNC(=O)c1ccccc1NC(=O)c1ccccc1SC	none
COc1ccc(Cl)cc1Nc1nc(-c2sc(NC(=O)C(C)(C)C)nc2C)cs1	RORgamma inh inconclusive, Gal4-VP16 FLuc 7.1µM
COc1ccc(CNC(=O)C2CCN(c3nc(-c4ccccc4)nc4c3CCC4)CC2)cc1	none (no result: Luc counter)
CC(C)=CCN1CCN(Cc2cc(C(C)C)n[nH]2)CC1CCO (stereo not given)	none
O=C(CN1C(=O)c2cccc3cccc(c23)C1=O)NCCN1CCOCC1	none
O=C(N=C1SC2CS(=O)(=O)CC2N1c1ccc(F)cc1F)C1CC1 (stereo not given)	RORgamma inh inconclusive (no result: Luc counter)
Cc1cccc(NC(=S)NNC(=O)c2ccc3c(c2)OCO3)c1	Gal4-VP16 FLuc inconclusive
CCC(=O)N/C(=N/c1nc(C)cc(C)n1)Nc1ccccc1	Gal4-VP16 FLuc inconclusive (no result: Luc counter)
CCS(=O)(=O)N1Cc2ccccc2CC1C(=O)Nc1nc2ccccc2[nH]1 (stereo not given)	RORgamma inh inconclusive
C/C(=N\NC(=O)COc1ccc(C(C)(C)C)cc1)c1cc2ccccc2o1	RORgamma inh inconclusive, Gal4-VP16 FLuc inconclusive
CC(C)n1c(SCC(=O)NCc2ccco2)nnc1C1CC1	none (no result: Luc counter)
CN1C/C(=C/c2ccsc2)C(=O)/C(=C/c2ccsc2)C1	Gal4-VP16 FLuc inconclusive
CC(=O)C1=C(c2cccc([N+](=O)[O-])c2)N(C(C)=O)n2c(C)nnc2S1	RORgamma inh 5.01µM, Gal4-VP16 FLuc inconclusive
Cc1ccc(NC(=O)N2CCCN(C(=O)OC(C)(C)C)CC2)cc1Cl	none (no result: Luc counter)
COc1ccc(C)c2sc(=NC(=O)c3ccccc3)n(C)c12	Luc counter 12.6µM
CN(C)Cc1ccccc1-c1nc(NCc2cccs2)c2ccccc2n1	none (no result: Luc counter)
Cc1cc(C)nc(NC(=S)Nc2cccc(Cl)c2Cl)c1	RORgamma inh 0.4µM, Gal4-VP16 FLuc 1.8µM
COC(=O)c1ccccc1NC(=O)C1CC(c2ccccc2O)=NO1 (stereo not given)	RORgamma inh 12.6µM, Gal4-VP16 FLuc inconclusive
Cc1nc(NCc2ccccc2)c2nc(-c3ccccc3)n(CCN3CCOCC3)c2n1	none
S=C1NC[C@H](c2ccccc2)N1CC1CCCCC1	RORgamma inh 1.1µM, Gal4-VP16 FLuc 4.5µM (no result: Luc counter)

Screening results deposited in PubChem by National Center for Advancing Translational Sciences (NCATS).
